The record followed here is PubChem BioAssay (NCI).

The structures appear in SMILES notation. About 83,000 compounds went through this panel and 20% of them were active in at least one assay; those are over-represented in the sample as a whole.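 Growth was measured after 48 h exposure to one concentration of compound in 96-well plates. Values under 10 count as active.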 Unmarked numbers belong to inactive results. The source made the active and inactive calls.

The experiment concerns HL-60(TB) leukemia. As to the kind of experiment: NCI-60 one-dose screen, 48 h (100 = growth as untreated, 0 = no growth, -100 = all killed). Conditions: 10 µM unless noted.
On to `COc1cc(-c2nc3ccccc3s2)ccc1NC(=O)COc1ccc(Cl)cc1`, for which the growth is 56.3%.
In the case of `O=C(C(=O)N1CCOCC1)c1ccc(OC2OC(CO)C(O)C(O)C2O)cc1` (centres undefined) it was 82.7%; in that of `Oc1ccc(-c2nc3ccc4[nH]ncc4c3c3c2CCCC3)c2cccnc12`, -8.83% (active).
With `CC(=O)c1c[nH]c2ccc(-c3ccnc(Nc4ccc(NC(=O)C5CCCC5)c(CN5CCOCC5)c4)n3)cc12` the figure was -31.5% (active).
In the case of `C=CCSSC1N=CNc2nc[nH]c21` (centres undefined), the growth is 32%.
As to `O=C1C=CC(=O)N1Cc1ccco1`, the growth is 108%.
As to `CCN(CC)CCCOCCCNc1cc(OC)cc2cccnc12`, the growth was 107%.
As to `CN(C)CCOC(=O)Nc1ccccc1Cl`, the growth is 112%.
With `Cc1ccc(C)c2c1SC1=NNC(Oc3ccc(Cl)cc3)=C(C#N)C(=N)N12`, the growth is 122%.
In the case of `COc1cc(/C=C/C(=O)c2nc3cc(F)ccc3nc2C)cc(OC)c1OC` it was -45.6% (active).
With `CN1CCN(Cc2ccc(NC(=O)c3cncc(C#Cc4cnc(N)c5ncccc45)c3)cc2Cl)CC1` the figure was 21.5%; with `c1ccc(Nc2nc(-c3ccccn3)cs2)nc1`, 1.61% (active); with `C[C@@]1(C(=O)Nc2ccc(F)nc2)CCCN1c1nc(Nc2cc(C3CC3)[nH]n2)c2cccn2n1`, 9.68% (active).
Regarding `Cc1ccc(C(CC(=O)O)c2c(C)[nH][nH]c2=O)cc1` (centres undefined), the growth was 98.8%.
In the case of `COc1ccc(C(=O)COc2cccc(/C=C3\Cc4ccccc4C3=O)c2)cc1` it was 73.4%; in that of `CCc1nnc(NC(=O)c2ccoc2COc2ccccc2)s1`, 19.3%.
For `O=C(CC(O)c1ccncc1)c1ccccc1` (centres undefined), the growth was 100%.
`CN(C)c1ccc(C(=NO)c2ccc(N(C)C)cc2)cc1`: the growth was 25%.
Take `COc1ncc(-c2ccc3ncnc(Nc4cccc(Cl)c4)c3c2)cc1N(S(C)(=O)=O)S(C)(=O)=O`: the growth was 49.7%.
Turning to `O=C(NO)c1ccc(CNc2cccc3nc(C4CC4)n(-c4ccccc4)c(=O)c23)cc1`, the growth is 7.45% (active).
As to `COc1ccc2c(c1)/C(=C/c1c(-c3cc(OC)c(OC)c(OC)c3)nc3sccn13)C(=O)N2`, the growth is 83.4%.
Regarding `C/C(=N\NC(=S)N1CCCCC1)c1ccccn1`, the growth was -21.6% (active).
Regarding `O=c1c2ccccc2oc2ccc(OCCCCCCN3CCCCCC3)cc12`, the growth is -47.9% (active).
In the case of `CCCCCCNc1nc(N2CCOCC2)c2[nH]c(NCCCCCC)nc2n1`, the growth is -54.8% (active).
For `CCCCCCCCCCNC(=O)CI`, the growth was 19.3%.
`CC(C)c1ccc(C(=O)Nc2sc3c(c2C#N)CCC(=O)C3)cc1`: the growth was -16.7% (active).
In the case of `COc1cc(NS(C)(=O)=O)ccc1Nc1c2ccc(Cl)cc2nc2c(OC)cccc12` it was -30.1% (active); in that of `CN(C)S(=O)(=O)c1cccc(C(=O)Nc2nc(-c3ccc(F)c(F)c3)cs2)c1`, 61.1%; in that of `CC1(O)CCCCCC1`, 92.7%.
For the molecule `CCCCCCN(CCCCCC)CCCNc1nccc2ccccc12`, the growth was -1.22% (active).
As for `COC(=O)c1c2c(c(C)[n+]([O-])c1C)C(=O)C(NCc1ccc(F)c(F)c1)=CC2=O`, the growth is -23.6% (active).
`Fc1ccc(-c2ccnc3nc(-c4ccncc4)nn23)cc1`: the growth is 96.5%.
For the molecule `Oc1ccc(Cl)cc1CNc1nc2ccccc2[nH]1`, the growth is -56.6% (active).
For `COc1cc(C2CC(=O)Nc3c2c(C)nn3-c2nc3ccccc3[nH]2)c(OC)c2c1OCO2` (centres undefined), the growth was 26.2%.
For `CN(CCCNC(=O)Cc1ccc2ccc3cccc4ccc1c2c34)CCCNc1cc(-c2ccc3ccccc3c2)nc2ccccc12`, the growth is -60.1% (active).
Regarding `CN1CCN(C)c2cncc(Br)c2C1=O`, the growth was 96.4%.
Consider `COc1ccc2c(c1)nc(N)c1c3cc(OC)c(OC)cc3cn21`, for which the growth was 23.1%.
On to `Cc1nc([N+](=O)[O-])c(Sc2nncc(-c3ccccc3)n2)n1C`, for which the growth was 91.7%.
In the case of `Cc1ccc(Nc2c(C(N)=O)cnc3ccc(S(=O)(=O)Nc4cc(C)on4)cc23)cc1` it was 113%.
